Source: PubChem BioAssay AID588397 (National Center for Advancing Translational Sciences (NCATS), 2011)
Out of some 1,300 compounds screened, about 1,000 (77%) were called active. Roughly 7% stayed inconclusive and do not appear here. The call rests on the fitted dose curve; in most records, active means well fitted inhibition curve with a large enough effect; inconclusive means small, poorly fitted or top-dose-only effect; inactive means no such curve, though single readings can be large or run the other way. So high a share suggests a set chosen from earlier hits. Some of the results follow.

Assay: qHTS of small molecules that selectively kill Giardia lamblia: Hit Validation.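 Further: viability measured as ATP content by luminescence so killing lowers signal; trophozoites exposed to compounds for 48 h anaerobically at 37 °C; nearly all actives have a fitted effect of over 65% in size.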
Settings: Giardia lamblia trophozoite viability, dose-response; series mostly up to 38.3 µM
In short: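 Viability, read as ATP luminescence: trophozoites at 100 cells/well, compound added, 48 hrs anaerobic at 37 deg C, then 15-30 min room-temperature development before reading.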
Potency means the concentration at half of the fitted maximal effect.

SMILES	Potency
COc1ccccc1NC(=O)c1ccc([N+](=O)[O-])o1	1.45 µM (active)
O=C1SCCN1N=Cc1ccc([N+](=O)[O-])o1	0.326 µM (active)
COc1ccc(Cc2nnc(NC(=O)Nc3ccccc3F)s2)cc1OC	inactive
CC(C)C(=O)N1CCN(c2ccc(NC(=O)c3ccc([N+](=O)[O-])o3)cc2)CC1	1.03 µM (active)
Cc1ccccc1Cn1nnc2c1C(=O)c1ccccc1C2=O	2.9 µM (active)
COC(=O)[C@@]12CCCCN1[C@H](c1ccc(-c3ccc(C(C)=O)cc3)cc1)[C@@H]1C(=O)N(C)C(=O)[C@@H]12	inactive
Cc1c(N=Nc2ccc(N(C)C)cc2)c(=O)n(-c2ccccc2)n1C	0.65 µM (active)
Cn1nc(-c2ccncc2)nc2c(=O)n(C)c(=O)nc1-2	1.16 µM (active)
Cc1ccc2nsnc2c1NC(=O)c1ccc([N+](=O)[O-])o1	3.26 µM (active)
COc1ccc(-c2nn(-c3ccccc3)cc2C(=O)N/N=C/c2ccc([N+](=O)[O-])o2)cc1	0.516 µM (active)
Cn1nc(N)c2c(-c3ccccc3)c(C#N)c(N)nc21	4.6 µM (active)
O=C(Nc1ccccc1O)c1ccc([N+](=O)[O-])cc1	9.18 µM (active)
COc1ccc(-c2cc3ccccc3oc2=O)cc1NC(=O)c1ccc([N+](=O)[O-])o1	0.729 µM (active)
O=C(COc1ccccc1)N/N=C/c1ccc([N+](=O)[O-])o1	0.46 µM (active)
CN(C)c1ccc(/C=C(/NC(=O)c2ccccc2)C(=O)N/N=C/c2ccc([N+](=O)[O-])c(O)c2)cc1	2.59 µM (active)
O=[N+]([O-])c1ccc(/C=N/Nc2nc(N3CCCC3)nc(N3CCCC3)n2)o1	2.05 µM (active)
O=C(/C=C/c1ccc([N+](=O)[O-])cc1)Nc1ncc([N+](=O)[O-])s1	0.65 µM (active)
Cc1c(N=Nc2ccc(O)cc2)c(=O)n(-c2ccccc2)n1C	5.16 µM (active)
Cc1cccc(-n2ncc3c(N4CCCC4)ncnc32)c1	5.16 µM (active)
O=C(N/N=C/c1ccc([N+](=O)[O-])o1)c1cn(-c2ccccc2)nc1-c1ccccc1	0.818 µM (active)
COc1cc(SC)ccc1C(=O)Nc1nc2ccccc2[nH]1	0.146 µM (active)
O=C(COc1cccnc1[N+](=O)[O-])Nc1ccc2c(c1)OCO2	5.16 µM (active)
CC(=O)c1c(COC(=O)c2ccc(F)cc2)nc2ccccc2[n+]1[O-]	6.5 µM (active)
O=C1c2ccccc2C(=O)C1c1cc2ccccc2cn1	1.45 µM (active)
O=c1c([N+](=O)[O-])cccn1Cc1ccccc1Cl	4.1 µM (active)
Cc1ccc(/C=N/Nc2ccnc3cc(Cl)ccc23)c(C)c1	0.365 µM (active)

SMILES	Potency
CN(C)c1ccc(N=Nc2ccccc2C(=O)OCC(=O)N2CCCC2)cc1	1.45 µM (active)
CCCCC12CN3CC(C)(CN(C1)C3c1ccc([N+](=O)[O-])o1)C2=O (configuration not stated)	2.05 µM (active)
COc1cc(N=c2c([N+](=O)[O-])nn(-c3ccc4c(c3)OCCO4)n2O)cc(OC)c1	5.16 µM (active)
O=C(C1=C(c2ccccc2)C(=O)c2ccccc2C1=O)c1ccccc1	11.6 µM (active)
O=C(NC1CCCC(C(F)(F)F)C1)c1ccc([N+](=O)[O-])o1 (configuration not stated)	1.45 µM (active)
COc1ccc(S(=O)(=O)Nc2c(O)c3ccccc3oc2=O)cc1	inactive
CC(C)c1ccc(Nc2nnc(SCC(=O)Nc3ncc(S(=O)(=O)c4ccc([N+](=O)[O-])cc4)s3)s2)cc1	2.05 µM (active)
Cc1cnc([N+](=O)[O-])n1CCOC(=O)NC(=O)c1cccc(F)c1	0.65 µM (active)
Cc1csc(NC(=O)c2cn3ccccc3n2)n1	1.63 µM (active)
O=C(Nc1ncc([N+](=O)[O-])s1)C1CC(=O)N(c2ccc(F)cc2)C1 (configuration not stated)	1.03 µM (active)
Cc1ccc(-n2c(C)cc(C(=O)COc3cccnc3[N+](=O)[O-])c2C)cc1	0.516 µM (active)
NC(=O)CCn1c(C(=O)c2cccc([N+](=O)[O-])c2)c2ccccc2[n+]1[O-]	4.1 µM (active)
O=c1c2c(-c3ccccc3)csc2ncn1/N=C/c1ccc(O)c([N+](=O)[O-])c1	2.9 µM (active)
O=C(NCc1ccccc1CN1CCCC1)c1cccc(S(=O)(=O)N2CCCC2)c1	inactive
COC(=O)c1ccc2cc(OC)cc([N+](=O)[O-])c2n1	5.79 µM (active)
Cc1cc(C)cc(N=c2c([N+](=O)[O-])nn(-c3ccc4c(c3)OCCO4)n2O)c1	0.729 µM (active)
O=C(/C=C/c1ccc(O)c([N+](=O)[O-])c1)c1ccc2ccccc2c1	2.05 µM (active)
O=C(Cc1cccs1)N/N=C\c1ccc([N+](=O)[O-])s1	2.9 µM (active)
O=S(=O)(Nc1cc(Sc2cccc3cccnc23)c(O)c2ccccc12)c1ccc(F)cc1	11.6 µM (active)
O=C(CCS(=O)(=O)c1ccccc1)Nc1ncc([N+](=O)[O-])s1	1.16 µM (active)
Cc1ccc(S(=O)(=O)CC(=O)Nc2ccc(F)c(F)c2F)cc1	inactive
COc1ccc(C(=O)c2c3ccc(C(F)(F)F)cc3[n+]([O-])n2CCCN)cc1	1.3 µM (active)
O=[N+]([O-])c1nn(-c2ccc(Cl)cc2)n(O)c1=NCc1ccncc1	3.65 µM (active)
COc1cc(C2CC(=O)Oc3cc(C)c(Cl)c(C)c32)cc(OC)c1OC (configuration not stated)	inactive
Cc1c(NC2(C#N)CCCC2)c(=O)n(-c2ccccc2)n1C	inactive
CCC(=O)N1CCN(c2ccc(NC(=O)c3ccc([N+](=O)[O-])o3)cc2)CC1	0.918 µM (active)
